Screens deposited in PubChem BioAssay by National Center for Advancing Translational Sciences (NCATS).
FEN1 inh-1 = blocks human flap endonuclease 1; Potency, µM (doses to about 114 µM), most hits filed as inhibitors; AID 588795; Recombinant FEN1 flap cleavage, fluorescence, 15 min; 390,000 compounds, 0.35% hits; P39748; note: nearly all actives have a fitted effect of over 65% in size
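With each library titrated from low to high concentration, compounds met 10 nM FEN1 for 15 min at room temperature before 50 nM substrate was added; readings at 0 and 15 min fed four-parameter Hill curve fits.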
APEX1 inh = inhibitors of human APE1 endonuclease | P27695 | recombinant APE1, TAMRA/BHQ-2 abasic DNA cleavage fluorescence | Potency, µM (titrated, usually from 65.8 µM), most hits filed as inhibitors | 350,000 compounds, 0.35% hits; note: nearly all actives have a fitted effect of over 55% in size
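Substrate: short duplex with […] THF abasic site, 5'-TAMRA and 3'-BHQ-2, 50 nM final. APE1 at 0.75 nM, preincubated 15 min RT with compound. Fluorescence increase from first to third read measured activity.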
RECQ1 inh-1 = blocks DNA unwinding by human RECQ1 | RECQ1 DNA unwinding, red fluorescence kinetic read | Potency, µM (series often up to 57.3 µM), hits mostly inhibitors | 240,000 compounds, 0.54% hits; note: nearly all actives have a fitted effect of over 30% in size
Target sequence (P46063 whole entry, looked up): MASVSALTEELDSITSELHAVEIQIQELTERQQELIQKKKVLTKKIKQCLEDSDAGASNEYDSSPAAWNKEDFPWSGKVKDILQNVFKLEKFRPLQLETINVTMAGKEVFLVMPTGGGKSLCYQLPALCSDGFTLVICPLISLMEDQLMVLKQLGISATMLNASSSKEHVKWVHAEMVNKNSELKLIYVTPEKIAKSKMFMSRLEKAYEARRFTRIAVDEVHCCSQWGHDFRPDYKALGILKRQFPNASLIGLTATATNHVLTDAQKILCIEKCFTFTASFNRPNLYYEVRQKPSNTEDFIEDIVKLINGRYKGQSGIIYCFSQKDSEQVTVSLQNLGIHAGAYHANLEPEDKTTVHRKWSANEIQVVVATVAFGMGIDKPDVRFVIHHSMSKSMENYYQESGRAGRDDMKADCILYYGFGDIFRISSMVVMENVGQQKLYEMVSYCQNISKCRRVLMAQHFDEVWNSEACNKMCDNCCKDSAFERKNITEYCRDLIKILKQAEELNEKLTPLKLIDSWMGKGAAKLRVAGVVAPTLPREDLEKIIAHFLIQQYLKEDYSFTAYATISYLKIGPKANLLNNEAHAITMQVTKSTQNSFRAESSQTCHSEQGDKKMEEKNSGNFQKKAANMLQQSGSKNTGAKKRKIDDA
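50 nM RECQ1T1 preincubated 15 min with compound in Tris pH 8.0 buffer with MgCl2, DTT, Tween-20 and 2.5 ug/ml poly(dI-dC); started with 200 nM TAMRA/BHQ-2 forked duplex and 2 mM ATP. Unwinding read as fluorescence (525/598 nm), two reads 2 h apart.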
BLM inh = blocks DNA unwinding by human BLM helicase; Potency, µM (top dose mostly 56.1 µM), actives largely listed as inhibitors; recombinant BLM DNA unwinding, fluorescence dequenching; 350,000 compounds, 0.2% hits; note: nearly all actives have a fitted effect of over 35% in size
TDP1 inh = inhibitors of human tyrosyl-DNA phosphodiesterase TDP1. Q9NUW8. recombinant TDP1, AlphaScreen DNA substrate cleavage. Potency, µM (series often up to 130 µM), most hits filed as inhibitors. 350,000 compounds, 0.28% hits; note: nearly all actives have a fitted effect of over 40% in size
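AlphaScreen read-out: signal falls as enzyme removes the 3' tyrosine-FITC from a 5'-biotinylated DNA oligo (15 nM, 5 min, RT). Enzyme was E. coli-made recombinant Tdp1 at 1 nM, exposed to compound for 15 min beforehand; beads 10 ug/ml, 10 min.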
RECQ1 inh conf = confirmation of human RECQ1 helicase inhibitors. RECQ1 helicase DNA unwinding, fluorescence. shares compounds with RECQ1 inh-1. Potency, µM (titrated, usually from 229 µM), usual class: inhibitors. 610 compounds, 28% hits; note: nearly all actives have a fitted effect of over 45% in size
ADP FP counter = counter-screen for RECQ1 inhibitors: ADP displacement. shares compounds with RECQ1 inh-1. ADP fluorescence polarization displacement counterscreen. Potency, µM (titrated, usually from 228 µM), actives largely listed as inhibitors. 530 compounds, 27% hits; note: nearly all actives have a fitted effect of over 45% in size
RECQ1 inh-2 = blocks human RECQ1 DNA unwinding | Potency, µM (series often up to 119 µM), usual class: inhibitors | recombinant RECQ1 DNA unwinding, red fluorescence | shares compounds with RECQ1 inh-1 | 1,100 compounds, 15% hits; note: nearly all actives have a fitted effect of over 50% in size
FEN1 inh-2 = confirmation of human FEN1 inhibitors | Potency, µM, hits mostly inhibitors | FEN1 flap cleavage, TAMRA/BHQ2 fluorogenic DNA substrate | 880 compounds, 79% hits | AID 720498 | shares compounds with FEN1 inh-1; note: nearly all actives have a fitted effect of over 60% in size
Hits are given with their value; 0 = inactive; ? = inconclusive; - = not tested or not shown; ! = not confirmed by another sample. In the library only some 0.92% were active in any assay of this set; here they are far more common. Calls come from the whole dose curve; as a rule, active = well fitted curve in the direction sought with a large enough effect; inconclusive = small, poorly fitted or top-dose-only effect, or another doubt; inactive = no such curve, though single readings can be large; an effect the other way counts as inactive or inconclusive.

SMILES	FEN1 inh-1	APEX1 inh	RECQ1 inh-1	BLM inh	TDP1 inh	FEN1 inh-2	others
CN(C)[C@@H]1C(=O)C(C(N)=O)=C(O)[C@]2(O)C(=O)C3=C(O)c4c(O)cccc4[C@@](C)(O)[C@H]3[C@H](O)[C@@H]12	-	?	13µM	0	-	-	RECQ1 inh conf=0;ADP FP counter=45µM
Cc1ccc(CSc2n[nH]c(N)n2)cc1	0	0	28µM	0	0	-	RECQ1 inh-2=0
O=C1NC(=O)N(Cc2ccccc2)C(=O)/C1=C\c1ccco1	45µM	?	?	?	0	76
C[n+]1c(-c2ccccc2)c2cc(N)ccc2c2ccc(N)cc21	11µM	11µM	-	?	-	9.5
CC[N+](C)(CC)CCCCOc1ccc2c(c1)C(=O)c1cc(OCCCC[N+](C)(CC)CC)ccc1-2	?	0	0	0	0	21
CC1=C(O)C(=O)[C@H]2O[C@@H]2C1=O	-	?	0	0	0	-
CC1(C)OC(c2ccccc2)=C/C(=C/C=C2C(=O)NC(=S)NC2=O)O1	?	0	25µM	22µM	0	85
O=C1NC(=S)NC(=O)C1=Cc1cccc2cc3ccccc3cc12	?	0	0	0	0	-
CN1C(=O)NC(=O)/C(=C/c2ccc([N+](=O)[O-])s2)C1=O	?	?	?	0	0	7.6
Nc1c(C(=O)NCCc2ccccc2)c2nc3ccccc3nc2n1CCN1CCOCC1	0	0	8.9µM	0	0	-	RECQ1 inh conf=0;ADP FP counter=0;RECQ1 inh-2=0
O=C1NC(=O)N(c2ccccc2)C(=O)/C1=C\c1ccc([N+](=O)[O-])s1	32µM	?	?	0	0	19
c1ccc(C2CO2)cc1 (stereo unspecified)	-	0	0	-	0	-
Cc1ccc2c(c1Cl)NC(C(=O)O)C1CC(Sc3ccccc3[N+](=O)[O-])C(Cl)C21 (stereo unspecified)	?	0	0	0	0	-
Cn1cccc1/C=C1\C(=O)NC(=O)N(Cc2ccccc2)C1=O	0	0	?	0	0	-
CC12C=CC(=O)C=C1CCC1C2=CCC2(C)C1CC[C@@H]2C(=O)CN1CCN(c2cc(N3CCCC3)nc(N3CCCC3)n2)CC1 (stereo partly specified)	-	0	0	0	0	-
CCCCC(=O)N/N=C/c1c(O)n(Cc2ccco2)c(=O)[nH]c1=O	0	0	32µM	0	0	-	RECQ1 inh-2=0
Cc1cccn2c(=O)c(/C=C(\C#N)c3nc4ccccc4s3)c(Oc3ccc(F)cc3)nc12	?	-	-	0	0	-
CCN(CC)C(=O)c1ccc2c(c1)C1C(Cl)C(Sc3ccccc3[N+](=O)[O-])CC1C(C(=O)O)N2 (stereo unspecified)	?	0	0	0	0	-	RECQ1 inh conf=?;ADP FP counter=126µM
ClC1=C(Cl)C2(Cl)C3C(Cl)C(Cl)CC3C1(Cl)C2(Cl)Cl (stereo unspecified)	-	0	0	-	0	-
CC[C@]1(O)CC(O[C@@H]2CC(N(C)C)C(O)C(C)O2)c2c(cc3c(c2O)C(=O)c2c(O)cccc2C3=O)C1C(=O)OC (stereo partly specified)	-	14µM	10µM	0	0	-	RECQ1 inh conf=112µM;ADP FP counter=4.5µM
CCOC(=O)c1c(N)n(CCN2CCCCC2)c2nc3ccccc3nc12	0	0	0	0	0	-
CN1/C(=C\C=C2C(=O)NC(=S)NC2=O)C(C)(C)c2ccccc21	40µM	0	0	0	0	76
CC(C)c1cc2c(c(O)c1O)[C@]1(C(=O)O)CCCC(C)(C)C1CC2 (stereo partly specified)	-	0	0	0	?	-
c1ccc2cc3c(cc2c1)-c1cccc2cccc-3c12	-	0	0	-	0	-
CC(C)n1c(=O)c(C=Nc2ccc(S(N)(=O)=O)cc2)c(O)n(Cc2ccco2)c1=O	0	?	?	0	0	-	RECQ1 inh-2=0
SMILES	FEN1 inh-1	APEX1 inh	RECQ1 inh-1	BLM inh	TDP1 inh	FEN1 inh-2	others
Cc1cc(C)cc(OP(=O)(Oc2cc(C)cc(C)c2)Oc2cc(C)cc(C)c2)c1	-	0	0	-	-	-
Cc1ccccc1-n1c(O)c(/C=C/C=Nc2ccccc2)c(=O)[nH]c1=O	0	0	25µM	0	0	85
Nc1ccc2ccc3cccc[n+]3c2c1	50µM	0	-	0	-	?
CC(O)C(C)OC(=O)[C@@H]1C[C@@H]2c3cccc4c3c(cn4C(C)C)C[C@H]2N(C)C1 (stereo partly specified)	-	0	35µM!	-	0	-	RECQ1 inh-2=56µM
O=C=NC1CCCCC1	-	0	0	-	0	-
C[N+](=O)[O-]	-	0	0	-	0	-
O=C(Cl)OCc1ccccc1	-	0	0	-	0	-
Cn1cccc1/C=C1/C(=O)NC(=O)N(Cc2ccc(F)cc2)C1=O	0	0	?	0	-	-
CC[C@@]1(O)CC(O)c2c(cc3c(c2O)C(=O)c2c(O)ccc(O)c2C3=O)C1C(=O)OC (stereo partly specified)	-	?	4µM	?	0	-	RECQ1 inh conf=50µM;ADP FP counter=0.89µM
Nc1ccc(-c2ccc(N)c(Cl)c2)cc1Cl	-	0	0	-	0	-
CCc1ccccc1N1C(=O)/C(=C/c2ccc(N3CCN(C)CC3)o2)C(=O)NC1=S	?	0	0	0	0	-
COc1cc(-c2oc3cc(O)cc(O)c3c(=O)c2O)ccc1O	?	?	0	0	0	-
CCC(C)NC(=O)c1c(N)n(CCCOC)c2nc3ccccc3nc12 (stereo unspecified)	0	0	?	?	0	-	RECQ1 inh-2=0
O=c1oc2ccccc2c(O)c1C(c1ccccn1)c1c(O)c2ccccc2oc1=O	0	?	7.9µM	0	0	-	RECQ1 inh-2=?
Cc1cccc(Oc2nc3c(C)cccn3c(=O)c2/C=C(\C#N)c2nc3ccccc3s2)c1	?	-	-	0	0	67
CCCCCCCCCCCCCCOS(=O)(=O)O	-	0	?	?	0	-
O=[N+]([O-])c1ccc(N2CCCCCC2)c2nonc12	?	0	-	0	-	43
CC(C)CCNC(=O)c1c(N)n(CC2CCCO2)c2nc3ccccc3nc12 (stereo unspecified)	?	?	?	?	0	-	RECQ1 inh-2=0
COC1=CC(=O)OC(CCc2ccccc2)C1 (stereo unspecified)	-	0	0	-	0	-
ClC=CCl	-	0	0	-	0	-
CCc1ccc(N2C(=O)NC(=O)/C(=C\C=C\c3ccco3)C2=O)cc1	22µM	?	8.9µM	0	0	-	RECQ1 inh conf=?;ADP FP counter=50µM
Nc1c(C(=O)NCCN2CCOCC2)c2nc3ccccc3nc2n1Cc1ccccc1	0	0	0	0	0	-
COc1ccc(CN2C(=O)NC(=O)/C(=C/c3cc(OC)c(OC)c(OC)c3)C2=O)cc1	0	0	0	0	-	-
CC(C)[C@]1(NC(=O)[C@@H]2C=C3c4cccc5[nH]cc(c45)C[C@H]3N(C)C2)O[C@@]2(O)C3CCCN3C(=O)[C@H](Cc3ccccc3)N2C1=O (stereo partly specified)	-	?	0	0	0	-
CN1CCc2nc3sc(C#N)c(N)c3c(-c3cccs3)c2C1	?	0	0	0	0	?
COC(C)(C)C	-	0	0	-	0	-
C/C=C/C=O	-	0	0	-	0	-
